Assay results as given in PubChem BioAssay AID1159580 (chemical genetic matrix, 2015).
“And” between values parts separate entries of the source, which are not always exact repeats. Identical values can stand only once. About 2,000 (36%) of roughly 5,500 compounds were called active. Another 18% or so got no clear call; they are omitted. Rule as the data show it: active = normalized growth mostly below about 0.91 (no sharp cut-off); inconclusive = no clear call, values can overlap the other calls; inactive = mostly above about 0.92. This is one part of the list.

Experiment: chemical genetic growth profiling, strain panel (AID 1159580);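 also: tested at 20 µM; growth read once vehicle control cultures reached saturation at 30 °C; 1 = growth at the plate median or of vehicle wells; lower values mean less growth of the strain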
Details: S. cerevisiae deletion strains, growth OD

Measured: normalized growth

COC1(C)CCC2OC2(C)CCC2C1CC2(C)C (centres undefined)
inactive: locus YAL013W, strain DEP1, active compounds read low 1 | locus YAL021C, strain ccr4, active compounds read low 1 | locus YAL026C, strain drs2, active compounds read low 1.03 | locus YAL030W, strain snc1, active compounds read low 1.01 | locus YBL061C, strain skt5, active compounds read low 1.01 | locus YBR009C, strain hhf1, active compounds read low 0.991 | locus YBR021W, strain FUR4, active compounds read low 1.02 | locus YBR023C, strain chs3, active compounds read low 1 | locus YBR171W, strain sec66, active compounds read low 1.02 | locus YBR229C, strain ROT2, active compounds read low 1.01 | locus YBR231C, strain swc5, active compounds read low 1.02 | locus YBR279W, strain paf1, active compounds read low 0.998 | locus YCL011C, strain gbp2, active compounds read low 1.01 | locus YCL016C, strain dcc1, active compounds read low 1 | locus YCL029C, strain bik1, active compounds read low 0.998 | locus YCL061C, strain MRC1, active compounds read low 1 | locus YCL069W, strain vba3, active compounds read low 1.02 | locus YCR088W, strain abp1, active compounds read low 1.01 | locus YDL005C, strain med2, active compounds read low 1.01 | locus YDL035C, strain GPR1, active compounds read low 1.01 | locus YDL040C, strain nat1, active compounds read low 1.01 | locus YDL074C, strain BRE1, active compounds read low 1.01 | locus YDL101C, strain DUN1, active compounds read low 1.02 | locus YDL134C, strain PPH21, active compounds read low 1.04 | locus YDL185W, strain tfp1, active compounds read low 1.01 | locus YDL192W, strain arf1, active compounds read low 0.99 | locus YDR001C, strain nth1, active compounds read low 1.01 | locus YDR069C, strain doa4, active compounds read low 1.01 | locus YDR101C, strain arx1, active compounds read low 0.993 | locus YDR137W, strain rgp1, active compounds read low 1 | locus YDR150W, strain NUM1, active compounds read low 0.98 | locus YDR159W, strain sac3, active compounds read low 0.997 | locus YDR162C, strain NBP2, active compounds read low 0.995 | locus YDR195W, strain ref2 1.02 | locus YDR297W, strain sur2, active compounds read low 0.997 | locus YDR318W, strain mcm21, active compounds read low 1.01 | locus YDR334W, strain swr1, active compounds read low 1.02 | locus YDR335W, strain msn5, active compounds read low 1.02 | locus YDR388W, active compounds read low 1.01 | locus YDR392W, strain spt3, active compounds read low 0.818 | locus YDR502C, strain sam2, active compounds read low 1.04 | locus YEL003W, strain gim4, active compounds read low 1.01 | locus YEL037C, strain rad23, active compounds read low 1.01 | locus YEL061C, strain CIN8 (second series), active compounds read low 1.02 | locus YER015W, strain faa2, active compounds read low 1 | locus YER016W, strain bim1, active compounds read low 1.01 | locus YER110C, active compounds read low 1.02 | locus YER111C, strain swi4, active compounds read low 1 | locus YER155C, strain BEM2 (second series), active compounds read low 0.995 | locus YER155C, strain BEM2, active compounds read low 0.996 | locus YER167W, strain BCK2, active compounds read low 0.997 | locus YFR010W, strain ubp6, active compounds read low 1.03 | locus YGL078C, strain dbp3, active compounds read low 1.05 | locus YGL086W, strain mad1, active compounds read low 1 | locus YGL167C, strain pmr1, active compounds read low 1.01 | locus YGL173C, strain kem1, active compounds read low 1.01 | locus YGL227W, strain vid30, active compounds read low 1.01 | locus YGL240W, strain doc1, active compounds read low 1 | locus YGL248W, strain PDE1, active compounds read low 1.05 | locus YGL253W, strain hxk2, active compounds read low 1.01 | locus YGR078C, strain PAC10, active compounds read low 1.05 | locus YGR135W, strain pre9, active compounds read low 1.06 | locus YGR252W, strain gcn5, active compounds read low 1.03 | locus YHR013C, strain ard1, active compounds read low 1.03 | locus YHR027C, strain rpn1, active compounds read low 1.02 | locus YHR030C, strain SLT2, active compounds read low 1.01 | locus YHR079C, strain IRE1 (second series), active compounds read low 1 | locus YHR079C, strain IRE1, active compounds read low 1.04 | locus YHR094C, strain hxt1, active compounds read low 1.01 | locus YHR129C, strain ARP1, active compounds read low 1.01 | locus YHR142W, strain chs7, active compounds read low 1.03 | locus YHR200W, strain rpn10, active compounds read low 1.02 | locus YIL066C, strain RNR3, active compounds read low 1 | locus YIL073C, strain SPO22, active compounds read low 1.06 | locus YIL125W, strain kgd1, active compounds read low 0.981 | locus YIR030C, strain dcg1, active compounds read low 0.999 | locus YJL092W, strain hpr5, active compounds read low 1.01 | locus YJL095W, strain BCK1 (second series), active compounds read low 1.01 | locus YJL095W, strain BCK1, active compounds read low 1.11 and 1.04 | locus YJL115W, strain asf1, active compounds read low 1.01 | locus YJL129C, strain trk1, active compounds read low 1.01 | locus YJL134W, strain LCB3, active compounds read low 1.01 | locus YJL154C, strain vps35, active compounds read low 1.02 | locus YJL164C, strain tpk1, active compounds read low 1.01 | locus YJL166W, strain qcr8, active compounds read low 1.02 | locus YJL168C, strain set2, active compounds read low 0.988 | locus YJL187C, strain SWE1 (second series), active compounds read low 1.05 | locus YJL187C, strain SWE1, active compounds read low 1 | locus YJR043C, strain POL32, active compounds read low 0.99 | locus YJR066W, strain TOR1, active compounds read low 0.962 | locus YKL009W, strain mrt4, active compounds read low 1.04 | locus YKL068W, active compounds read low 1 | locus YKL085W, strain MDH1 (second series), active compounds read low 1 | locus YKL085W, strain MDH1, active compounds read low 1 | locus YKL160W, strain elf1, active compounds read low 1 | locus YKL190W, strain CNB1, active compounds read low 1 | locus YKR001C, strain vps1, active compounds read low 1.02 | locus YKR026C, strain gcn3, active compounds read low 1.01 | locus YKR091W, strain srl3, active compounds read low 1.01 | locus YLL001W, strain dnm1, active compounds read low 0.989 | locus YLL026W, active compounds read low 0.991 | locus YLL041C, strain sdh2, active compounds read low 1.02 | locus YLR027C, strain aat2, active compounds read low 0.993 | locus YLR039C, strain RIC1, active compounds read low 1.06 | locus YLR058C, strain SHM2, active compounds read low 1.03 | locus YLR102C, strain apc9, active compounds read low 0.997 | locus YLR113W, strain HOG1, active compounds read low 1.03 | locus YLR221C, strain rsa3, active compounds read low 1.01 | locus YLR258W, strain gsy2, active compounds read low 1.01 | locus YLR262C, strain YPT6 (second series), active compounds read low 0.979 | locus YLR262C, strain YPT6, active compounds read low 1.07 | locus YLR268W, strain sec22, active compounds read low 0.983 | locus YLR320W, strain mms22, active compounds read low 1 | locus YLR342W, strain FKS1, active compounds read low 1 | locus YLR357W, strain rsc2, active compounds read low 1.02 | locus YLR370C, strain arc18, active compounds read low 1 | locus YLR371W, strain rom2, active compounds read low 1.01 | locus YLR384C, strain iki3, active compounds read low 1 | locus YLR418C, strain cdc73, active compounds read low 1.04 | locus YML016C, strain PPZ1, active compounds read low 1.02 | locus YML032C, strain rad52, active compounds read low 1 | locus YML120C, strain ndi1, active compounds read low 1.01 | locus YML124C, strain tub3, active compounds read low 1 | locus YMR058W, strain fet3, active compounds read low 1.01 | locus YMR078C, strain ctf18, active compounds read low 1.01 | locus YMR125W, strain sto1, active compounds read low 0.997 | locus YMR129W, active compounds read low 1.01 | locus YMR205C, strain PFK2, active compounds read low 0.981 | locus YMR223W, strain ubp8, active compounds read low 1.01 | locus YMR231W, strain pep5, active compounds read low 1 | locus YMR307W, strain GAS1, active compounds read low 1.02 | locus YNL067W, strain RPL9B, active compounds read low 1.04 | locus YNL071W, strain lat1, active compounds read low 1.01 | locus YNL153C, strain GIM3, active compounds read low 1.04 | locus YNL183C, strain NPR1, active compounds read low 0.972 | locus YNL209W, strain ssb2, active compounds read low 1.01 | locus YNL233W, strain BNI4, active compounds read low 1.06 | locus YNL248C, strain rpa49, active compounds read low 1.02 | locus YNL250W, strain rad50, active compounds read low 1.03 | locus YNL271C, strain bni1, active compounds read low 1.01 | locus YNL298W, strain CLA4, active compounds read low 1.02 | locus YNL307C, strain MCK1, active compounds read low 1.01 | locus YNL322C, strain KRE1 (second series), active compounds read low 1.01 | locus YNR049C, strain mso1, active compounds read low 1.01 | locus YNR052C, strain pop2, active compounds read low 1.03 | locus YOL012C, strain htz1 1.84 | locus YOL147C, strain pex11, active compounds read low 1.01 | locus YOR001W, strain rrp6, active compounds read low 1.02 | locus YOR061W, strain CKA2, active compounds read low 1.01 | locus YOR069W, strain VPS5, active compounds read low 1.01 | locus YOR070C, strain gyp1, active compounds read low 1.02 | locus YOR080W, strain dia2, active compounds read low 1 | locus YOR083W, strain WHI5, active compounds read low 0.996 | locus YOR106W, strain vam3, active compounds read low 1.01 | locus YOR136W, strain idh2, active compounds read low 1.01 | locus YOR144C, strain elg1, active compounds read low 0.994 | locus YOR184W, strain ser1, active compounds read low 0.976 | locus YOR231W, strain MKK1, active compounds read low 1.07 | locus YOR265W, strain rbl2, active compounds read low 1.02 | locus YOR270C, strain vph1, active compounds read low 1.15 | locus YOR290C, strain snf2, active compounds read low 1.02 | locus YOR316C, strain cot1, active compounds read low 1.01 | locus YPL051W, strain arl3, active compounds read low 0.976 | locus YPL055C, strain LGE1, active compounds read low 1 | locus YPL078C, strain atp4, active compounds read low 1.01 | locus YPL106C, strain sse1, active compounds read low 1.01 | locus YPL240C, strain hsp82, active compounds read low 1.01 | locus YPL241C, strain CIN2, active compounds read low 0.993 | locus YPL256C, strain CLN2, active compounds read low 1.03 | locus YPR119W, strain clb2, active compounds read low 1 | locus YPR141C, strain kar3, active compounds read low 1.02 | locus YPR163C, strain tif3, active compounds read low 1 | locus YPR167C, strain met16, active compounds read low 1.01 | strain wtn01, active compounds read low 0.986
